The values below come from ChEMBL document CHEMBL1961873, “Compounds: GSK PKIS; Assays: Nanosyn kinase panel” (2012).

The inhibition is the percentage by which the read-out fell short of the control. Read a high inhibition as strong suppression.

Each structure is given as a SMILES string.

The target in assay [1] is Protein kinase C gamma type (Homo sapiens) (UniProt P05129). The following applies: at 1 µM.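 Note: each value is an averaged percent inhibition of the enzyme.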
Assay [2] concerns the target T1, Protein kinase C iota type (Homo sapiens) (UniProt P41743).
T1 sequence (whole entry): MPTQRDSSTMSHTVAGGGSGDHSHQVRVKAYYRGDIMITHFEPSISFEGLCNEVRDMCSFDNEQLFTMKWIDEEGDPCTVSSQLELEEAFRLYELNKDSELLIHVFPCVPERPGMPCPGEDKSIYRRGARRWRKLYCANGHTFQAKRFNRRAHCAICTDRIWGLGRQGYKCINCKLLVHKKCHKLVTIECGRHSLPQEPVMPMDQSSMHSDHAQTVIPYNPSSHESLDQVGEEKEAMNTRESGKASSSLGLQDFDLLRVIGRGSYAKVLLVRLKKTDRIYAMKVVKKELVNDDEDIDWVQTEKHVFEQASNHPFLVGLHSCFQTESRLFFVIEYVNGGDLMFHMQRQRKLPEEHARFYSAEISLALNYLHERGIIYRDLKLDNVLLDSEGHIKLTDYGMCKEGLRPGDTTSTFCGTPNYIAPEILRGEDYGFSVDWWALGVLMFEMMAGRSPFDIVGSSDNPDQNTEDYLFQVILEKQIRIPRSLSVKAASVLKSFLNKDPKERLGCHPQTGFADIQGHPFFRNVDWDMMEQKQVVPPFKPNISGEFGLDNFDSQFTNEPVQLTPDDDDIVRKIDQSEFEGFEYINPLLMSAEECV
The settings on record: at 0.1 µM.

In assay [3] the target is T1, Protein kinase C iota type (Homo sapiens). The settings on record: at 1 µM.
Assay [4] addresses Protein kinase C theta type (Homo sapiens) (UniProt Q04759). The settings on record: at 0.1 µM.
Assay [5] has the same target. The following applies: at 1 µM.
The target of assay [6] is Protein kinase C beta type (Homo sapiens) (UniProt P05771). The following applies: at 0.1 µM.
Assay [7] shares this target. The settings on record: at 1 µM.
Assay [8] concerns the target T2, Serine/threonine-protein kinase D1 (Homo sapiens) (UniProt Q15139).
T2 sequence (whole entry): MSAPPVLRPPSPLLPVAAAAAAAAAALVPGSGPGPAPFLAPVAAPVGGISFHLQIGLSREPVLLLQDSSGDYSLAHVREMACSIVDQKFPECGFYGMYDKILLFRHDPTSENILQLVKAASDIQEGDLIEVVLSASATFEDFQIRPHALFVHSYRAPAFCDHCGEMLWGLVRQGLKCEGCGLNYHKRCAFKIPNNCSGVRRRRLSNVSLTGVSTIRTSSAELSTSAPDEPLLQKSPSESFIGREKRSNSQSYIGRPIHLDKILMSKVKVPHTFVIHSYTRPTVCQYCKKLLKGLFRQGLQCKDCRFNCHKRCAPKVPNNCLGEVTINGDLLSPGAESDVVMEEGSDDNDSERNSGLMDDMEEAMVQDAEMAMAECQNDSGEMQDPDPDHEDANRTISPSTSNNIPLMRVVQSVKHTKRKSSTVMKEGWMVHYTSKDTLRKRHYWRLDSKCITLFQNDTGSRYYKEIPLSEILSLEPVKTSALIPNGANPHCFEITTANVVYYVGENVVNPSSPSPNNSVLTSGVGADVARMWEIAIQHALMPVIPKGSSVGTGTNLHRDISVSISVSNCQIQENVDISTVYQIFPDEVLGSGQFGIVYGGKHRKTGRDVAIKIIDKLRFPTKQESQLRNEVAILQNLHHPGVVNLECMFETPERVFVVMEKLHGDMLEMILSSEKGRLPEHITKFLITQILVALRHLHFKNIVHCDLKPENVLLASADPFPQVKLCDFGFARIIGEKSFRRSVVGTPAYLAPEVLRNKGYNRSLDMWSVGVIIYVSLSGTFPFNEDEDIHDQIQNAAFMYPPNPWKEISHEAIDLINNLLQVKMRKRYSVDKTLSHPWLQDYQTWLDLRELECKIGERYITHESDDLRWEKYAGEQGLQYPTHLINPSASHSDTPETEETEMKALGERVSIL
The settings on record: at 0.1 µM.

The target in assay [9] is T2, Serine/threonine-protein kinase D1 (Homo sapiens). The settings on record: at 1 µM.
Assay [10] addresses T3, Serine/threonine-protein kinase D2 (Homo sapiens) (UniProt Q9BZL6).
T3 sequence (whole entry): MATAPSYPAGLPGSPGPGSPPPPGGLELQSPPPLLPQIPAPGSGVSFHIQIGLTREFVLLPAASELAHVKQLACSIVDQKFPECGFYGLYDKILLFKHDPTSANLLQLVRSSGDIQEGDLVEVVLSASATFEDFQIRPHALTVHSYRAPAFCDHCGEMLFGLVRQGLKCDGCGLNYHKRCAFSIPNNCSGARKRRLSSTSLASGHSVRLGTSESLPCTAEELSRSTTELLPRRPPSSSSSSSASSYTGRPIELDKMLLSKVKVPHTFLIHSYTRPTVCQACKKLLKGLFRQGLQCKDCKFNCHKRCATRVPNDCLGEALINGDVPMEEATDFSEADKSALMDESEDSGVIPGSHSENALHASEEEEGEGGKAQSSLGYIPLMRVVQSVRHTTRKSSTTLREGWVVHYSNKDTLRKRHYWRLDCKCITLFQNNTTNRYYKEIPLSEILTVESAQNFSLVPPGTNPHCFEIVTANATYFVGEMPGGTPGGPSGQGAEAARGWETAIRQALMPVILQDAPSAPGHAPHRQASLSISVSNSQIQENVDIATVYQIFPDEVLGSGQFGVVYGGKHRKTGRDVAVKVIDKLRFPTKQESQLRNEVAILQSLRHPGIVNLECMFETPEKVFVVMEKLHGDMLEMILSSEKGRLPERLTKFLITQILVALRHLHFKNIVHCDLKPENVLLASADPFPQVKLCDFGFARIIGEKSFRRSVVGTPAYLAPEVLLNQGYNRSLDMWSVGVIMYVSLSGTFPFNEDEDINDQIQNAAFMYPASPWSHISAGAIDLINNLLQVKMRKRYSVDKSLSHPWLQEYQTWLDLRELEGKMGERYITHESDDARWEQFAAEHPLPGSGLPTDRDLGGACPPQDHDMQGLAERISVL
The following applies: at 0.1 µM.

For assay [11], the target named is T3, Serine/threonine-protein kinase D2 (Homo sapiens). The following applies: at 1 µM.
In assay [12] the target is T4, Serine/threonine-protein kinase D3 (Homo sapiens) (UniProt O94806).
T4 sequence (whole entry): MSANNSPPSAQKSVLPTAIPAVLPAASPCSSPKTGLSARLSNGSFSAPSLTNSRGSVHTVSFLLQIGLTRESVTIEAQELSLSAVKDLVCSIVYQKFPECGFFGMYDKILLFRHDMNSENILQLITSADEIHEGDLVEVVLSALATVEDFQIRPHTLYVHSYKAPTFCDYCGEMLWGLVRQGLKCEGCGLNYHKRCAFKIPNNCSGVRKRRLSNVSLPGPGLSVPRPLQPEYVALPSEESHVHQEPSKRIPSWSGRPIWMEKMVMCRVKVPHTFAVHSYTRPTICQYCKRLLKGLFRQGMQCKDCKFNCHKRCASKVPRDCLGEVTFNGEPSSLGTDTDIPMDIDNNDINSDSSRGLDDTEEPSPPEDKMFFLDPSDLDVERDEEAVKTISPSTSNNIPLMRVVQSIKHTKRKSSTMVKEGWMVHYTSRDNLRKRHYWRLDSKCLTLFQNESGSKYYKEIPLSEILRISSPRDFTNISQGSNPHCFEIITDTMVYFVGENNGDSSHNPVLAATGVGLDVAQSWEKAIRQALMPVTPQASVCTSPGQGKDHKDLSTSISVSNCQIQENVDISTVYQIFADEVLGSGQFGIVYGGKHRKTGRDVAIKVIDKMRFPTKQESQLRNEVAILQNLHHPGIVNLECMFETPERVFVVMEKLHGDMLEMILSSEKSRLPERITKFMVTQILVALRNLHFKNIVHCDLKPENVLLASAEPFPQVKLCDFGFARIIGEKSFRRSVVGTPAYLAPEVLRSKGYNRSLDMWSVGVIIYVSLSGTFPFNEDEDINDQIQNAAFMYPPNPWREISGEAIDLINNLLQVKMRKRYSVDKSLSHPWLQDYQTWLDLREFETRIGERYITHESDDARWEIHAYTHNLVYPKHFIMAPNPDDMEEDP
The settings on record: at 0.1 µM.

The target in assay [13] is T4, Serine/threonine-protein kinase D3 (Homo sapiens). The settings on record: at 1 µM.
For assay [14], the target named is T5, cGMP-dependent protein kinase 1 (Homo sapiens) (UniProt Q13976).
T5 sequence (whole entry): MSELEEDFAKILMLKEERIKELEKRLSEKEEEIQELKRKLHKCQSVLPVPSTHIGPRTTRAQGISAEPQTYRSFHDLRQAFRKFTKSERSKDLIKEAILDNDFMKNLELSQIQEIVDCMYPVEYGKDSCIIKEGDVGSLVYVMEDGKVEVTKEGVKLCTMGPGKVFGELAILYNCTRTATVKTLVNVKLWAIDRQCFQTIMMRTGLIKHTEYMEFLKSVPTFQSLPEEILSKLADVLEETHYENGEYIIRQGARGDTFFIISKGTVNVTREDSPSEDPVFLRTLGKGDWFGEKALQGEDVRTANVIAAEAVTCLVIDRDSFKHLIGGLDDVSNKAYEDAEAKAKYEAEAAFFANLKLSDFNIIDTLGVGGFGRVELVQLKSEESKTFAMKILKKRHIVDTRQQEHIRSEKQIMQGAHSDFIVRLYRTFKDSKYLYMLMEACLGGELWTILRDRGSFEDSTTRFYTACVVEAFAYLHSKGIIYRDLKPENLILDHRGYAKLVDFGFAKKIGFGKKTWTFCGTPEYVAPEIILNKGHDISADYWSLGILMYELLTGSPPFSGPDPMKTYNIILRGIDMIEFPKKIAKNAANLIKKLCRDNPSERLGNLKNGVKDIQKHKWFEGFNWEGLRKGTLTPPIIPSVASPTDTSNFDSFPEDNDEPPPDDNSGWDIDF
The following applies: at 0.1 µM.

Assay [15] has as its target T5, cGMP-dependent protein kinase 1 (Homo sapiens). The settings on record: at 1 µM.
For assay [16], the target named is T6, cGMP-dependent protein kinase 2 (Homo sapiens) (UniProt Q13237).
T6 sequence (whole entry): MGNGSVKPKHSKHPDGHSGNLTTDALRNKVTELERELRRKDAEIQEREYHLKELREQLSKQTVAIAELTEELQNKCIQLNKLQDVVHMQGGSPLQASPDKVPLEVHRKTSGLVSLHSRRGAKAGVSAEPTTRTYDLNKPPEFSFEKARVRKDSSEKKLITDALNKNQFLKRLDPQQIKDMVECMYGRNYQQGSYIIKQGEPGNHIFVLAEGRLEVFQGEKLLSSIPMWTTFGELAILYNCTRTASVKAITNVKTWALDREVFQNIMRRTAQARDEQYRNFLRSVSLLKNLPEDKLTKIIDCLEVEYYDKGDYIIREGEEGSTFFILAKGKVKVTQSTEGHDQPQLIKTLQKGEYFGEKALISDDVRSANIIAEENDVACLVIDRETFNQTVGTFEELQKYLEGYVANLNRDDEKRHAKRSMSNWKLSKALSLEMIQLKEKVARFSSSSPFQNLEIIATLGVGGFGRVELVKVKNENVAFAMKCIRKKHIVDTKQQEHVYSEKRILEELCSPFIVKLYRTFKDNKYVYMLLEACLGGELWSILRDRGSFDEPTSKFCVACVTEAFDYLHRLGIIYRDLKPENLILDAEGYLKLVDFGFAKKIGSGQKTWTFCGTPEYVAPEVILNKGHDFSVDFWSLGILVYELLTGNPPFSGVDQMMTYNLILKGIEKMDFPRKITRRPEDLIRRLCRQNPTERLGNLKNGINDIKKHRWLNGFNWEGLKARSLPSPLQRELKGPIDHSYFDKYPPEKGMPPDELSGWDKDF
The following applies: at 0.1 µM.

Assay [17] concerns the target T6, cGMP-dependent protein kinase 2 (Homo sapiens). The settings on record: at 1 µM.
The target in assay [18] is T7, cAMP-dependent protein kinase catalytic subunit PRKX (Homo sapiens) (UniProt P51817).
T7 sequence (whole entry): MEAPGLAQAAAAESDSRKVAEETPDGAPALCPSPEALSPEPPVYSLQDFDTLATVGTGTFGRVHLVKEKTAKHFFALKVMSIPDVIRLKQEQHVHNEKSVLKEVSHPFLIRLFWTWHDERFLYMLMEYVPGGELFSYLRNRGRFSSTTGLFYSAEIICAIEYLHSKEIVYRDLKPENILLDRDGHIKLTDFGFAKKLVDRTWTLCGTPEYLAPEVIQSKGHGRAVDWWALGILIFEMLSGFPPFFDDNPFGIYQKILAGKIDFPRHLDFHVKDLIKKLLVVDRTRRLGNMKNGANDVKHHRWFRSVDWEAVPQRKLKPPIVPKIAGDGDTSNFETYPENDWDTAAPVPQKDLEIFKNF
The settings on record: at 0.1 µM.

The target of assay [19] is T7, cAMP-dependent protein kinase catalytic subunit PRKX (Homo sapiens). The settings on record: at 1 µM.
For assay [20], the target named is Rho-associated protein kinase 1 (Homo sapiens) (UniProt Q13464). The following applies: at 0.1 µM.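 Note: values are mean percent inhibition of ROCK1.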
Rho-associated protein kinase 1 (Homo sapiens), sequence (Q13464 2-1354 limits assumed): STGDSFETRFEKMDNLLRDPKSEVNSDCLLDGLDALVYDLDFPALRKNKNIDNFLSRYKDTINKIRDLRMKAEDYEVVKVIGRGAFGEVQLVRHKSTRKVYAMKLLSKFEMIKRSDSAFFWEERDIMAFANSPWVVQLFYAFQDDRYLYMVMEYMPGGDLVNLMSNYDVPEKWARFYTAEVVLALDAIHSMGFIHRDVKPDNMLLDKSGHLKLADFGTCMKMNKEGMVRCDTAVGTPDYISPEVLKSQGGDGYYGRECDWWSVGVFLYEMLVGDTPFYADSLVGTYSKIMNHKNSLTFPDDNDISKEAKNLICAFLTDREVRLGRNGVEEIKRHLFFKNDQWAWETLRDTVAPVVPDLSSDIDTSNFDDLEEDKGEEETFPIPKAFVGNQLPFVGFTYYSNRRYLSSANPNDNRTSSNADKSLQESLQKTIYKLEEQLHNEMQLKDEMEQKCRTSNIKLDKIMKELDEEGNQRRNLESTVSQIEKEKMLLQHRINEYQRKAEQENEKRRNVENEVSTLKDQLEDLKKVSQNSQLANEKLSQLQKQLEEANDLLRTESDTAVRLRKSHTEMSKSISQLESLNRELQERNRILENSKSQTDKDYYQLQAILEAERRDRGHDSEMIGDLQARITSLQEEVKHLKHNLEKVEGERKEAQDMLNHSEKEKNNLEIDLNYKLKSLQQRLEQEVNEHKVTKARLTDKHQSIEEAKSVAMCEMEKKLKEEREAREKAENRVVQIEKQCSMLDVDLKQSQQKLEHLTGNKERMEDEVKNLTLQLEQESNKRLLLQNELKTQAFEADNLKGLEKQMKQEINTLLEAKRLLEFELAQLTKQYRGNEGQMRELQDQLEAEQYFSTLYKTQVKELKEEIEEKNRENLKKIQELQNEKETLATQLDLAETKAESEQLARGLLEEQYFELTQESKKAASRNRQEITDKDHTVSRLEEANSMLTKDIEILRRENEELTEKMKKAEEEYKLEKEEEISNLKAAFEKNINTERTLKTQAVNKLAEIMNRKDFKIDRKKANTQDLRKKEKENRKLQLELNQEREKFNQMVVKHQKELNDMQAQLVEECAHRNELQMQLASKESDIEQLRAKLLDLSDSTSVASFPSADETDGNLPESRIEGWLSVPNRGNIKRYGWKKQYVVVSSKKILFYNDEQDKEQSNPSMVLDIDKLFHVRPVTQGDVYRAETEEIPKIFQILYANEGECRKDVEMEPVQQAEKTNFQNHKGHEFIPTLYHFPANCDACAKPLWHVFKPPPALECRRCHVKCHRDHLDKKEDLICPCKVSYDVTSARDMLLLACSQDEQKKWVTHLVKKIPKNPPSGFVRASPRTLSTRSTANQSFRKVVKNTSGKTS

Protein kinase C beta type (Homo sapiens), sequence (P05771 2-671 limits assumed): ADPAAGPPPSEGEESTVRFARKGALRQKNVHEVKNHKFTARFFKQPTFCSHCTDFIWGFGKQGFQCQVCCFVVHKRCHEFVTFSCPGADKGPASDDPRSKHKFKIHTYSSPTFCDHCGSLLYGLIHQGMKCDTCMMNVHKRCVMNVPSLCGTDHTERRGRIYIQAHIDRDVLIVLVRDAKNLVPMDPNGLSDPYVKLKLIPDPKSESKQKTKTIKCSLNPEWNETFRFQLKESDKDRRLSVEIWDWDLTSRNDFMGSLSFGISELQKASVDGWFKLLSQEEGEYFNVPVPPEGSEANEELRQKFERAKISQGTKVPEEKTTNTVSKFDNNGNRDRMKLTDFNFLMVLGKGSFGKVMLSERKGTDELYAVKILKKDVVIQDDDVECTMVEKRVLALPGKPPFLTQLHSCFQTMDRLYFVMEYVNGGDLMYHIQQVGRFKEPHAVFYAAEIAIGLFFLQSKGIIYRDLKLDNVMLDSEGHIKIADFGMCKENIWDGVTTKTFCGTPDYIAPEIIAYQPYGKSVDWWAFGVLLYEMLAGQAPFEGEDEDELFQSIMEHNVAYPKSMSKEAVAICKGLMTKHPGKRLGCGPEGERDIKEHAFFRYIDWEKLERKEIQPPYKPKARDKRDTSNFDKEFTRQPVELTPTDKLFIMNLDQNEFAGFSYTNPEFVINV
Protein kinase C theta type (Homo sapiens), sequence (Q04759 whole entry, looked up): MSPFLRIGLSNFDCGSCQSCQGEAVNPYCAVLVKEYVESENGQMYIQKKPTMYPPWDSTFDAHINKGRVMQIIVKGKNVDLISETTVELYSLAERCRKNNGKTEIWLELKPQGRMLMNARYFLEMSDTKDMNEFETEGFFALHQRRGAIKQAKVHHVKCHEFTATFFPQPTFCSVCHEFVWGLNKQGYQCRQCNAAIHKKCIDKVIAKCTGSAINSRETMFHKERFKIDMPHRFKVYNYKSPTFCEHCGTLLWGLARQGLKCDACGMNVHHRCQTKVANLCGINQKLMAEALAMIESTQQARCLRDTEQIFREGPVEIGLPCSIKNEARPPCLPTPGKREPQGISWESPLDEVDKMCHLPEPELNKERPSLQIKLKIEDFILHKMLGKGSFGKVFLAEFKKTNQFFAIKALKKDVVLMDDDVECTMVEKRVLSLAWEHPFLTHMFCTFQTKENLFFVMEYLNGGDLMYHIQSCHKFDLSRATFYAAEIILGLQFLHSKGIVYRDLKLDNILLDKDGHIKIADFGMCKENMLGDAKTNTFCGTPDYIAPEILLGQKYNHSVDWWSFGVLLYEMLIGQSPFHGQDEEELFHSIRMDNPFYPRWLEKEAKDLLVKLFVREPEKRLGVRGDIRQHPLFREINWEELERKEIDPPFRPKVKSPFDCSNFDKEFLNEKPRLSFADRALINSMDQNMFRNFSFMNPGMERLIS

With `[O-][S+]1CCN(Cc2ccc(-c3ccc4ncnc(Nc5ccc(OCc6cccc(F)c6)c(Cl)c5)c4c3)o2)CC1`, the inhibition in assay [1] came to 1.04%; in [2], 3.42%; in assay [3], 2.26%; in assay [4], 2.17%; in assay [5], 2.74%; in [6] it was 2.05%. Besides, the inhibition in [7] came out at 2.51%; in assay [8], 5.58%; in [9], 10.6%; in assay [10], 4.6%; in [11], 6.63%; in assay [12], 4.66%. The inhibition was 6.53% in assay [13]; 3.87% in assay [14]; 3.85% in assay [15]; 3.53% in [16]; 5.63% in [17]; 2.88% in [18]. In addition, the inhibition in [19] was 2.98%; in assay [20] it was 2.1%.
As to `Cc1cccc(Nc2ncc(-c3ccccc3)o2)c1`, the inhibition in assay [1] was 7.25%; in assay [2] it was 1.43%; in assay [3] it was 2.2%; in [4] it was 4.9%; in assay [5], 6.83%; in assay [6], 2.39%. Also, the inhibition in [7] is 7.38%; in assay [8] it was 3.07%; in assay [9], 5.44%; in [10], 3.21%; in assay [11] it was 3.61%; in assay [12] it was 2.84%. Besides, the inhibition in [13] turned out to be 4.5%; in [14], 5.35%; in assay [15], 11.3%; in assay [16], 6.06%; in assay [17], 10.7%; in assay [18] it was 11.3%. For the same compound, the inhibition was found to be 12% in assay [19] and 1.64% in [20].
